# Records with an inconclusive call do not appear. Where a call stands in place of a potency, no number is given. Unmarked numbers belong to inactive results. The source made the active and inactive calls. Calls come from the whole dose curve; as a rule, active = well fitted curve in the direction sought with a large enough effect; inconclusive = small, poorly fitted or top-dose-only effect, or another doubt; inactive = no such curve, though single readings can be large; an effect the other way counts as inactive or inconclusive.
# Assays:
# KB-3-1 = test: Cytotoxic Profiling of Annotated Libraries Using Quantitative High-Throughput Screening (AID 1296008); details: Five cell lines viability, CellTiter-Glo ATP luminescence, 48-72 h; max response: hits give low values; note: nearly all actives have a fitted effect of over 60% in size
# Outline: (§1)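 Cytotoxicity was measured as CellTiter-Glo ATP luminescence, read after 10 min at room temperature. Compound treatment of the cells lasted 48 or 72 hr at 37 degrees Celsius in a qHTS format.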
# NIH3T3 [1] = test: as above; details: Five cell lines viability, CellTiter-Glo ATP luminescence, 48-72 h; max response: hits give low values
# Outline: as §1
# HACAT = test: qHTS assay to identify novel small-molecules to repurpose for Merkel cell carcinoma treatment (AID 1296009); details: MCC and control cell lines, CellTiter-Glo viability, 72 h; at 44.8 µM (top of the series) unless noted; note: nearly all actives have a fitted effect of over 60% in size; note: potency is the fitted concentration of half-maximal effect
# Outline: (§2)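 72 hr, 37 degree celsius; NPC 8-pt / MIPE 11-pt dose response; compound pinned in DMSO; CellTiter-Glo, 10 min RT, luminescence; normalized to no-cell and DMSO controls.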
# MCC-13 = test: as above; details: MCC and control cell lines, CellTiter-Glo viability, 72 h; series mostly up to 46 µM
# Outline: as §2
# MCC-26 = test: as above; details: MCC and control cell lines, CellTiter-Glo viability, 72 h; series mostly up to 46 µM
# Outline: as §2
# MKL-2 = test: as above; details: MCC and control cell lines, CellTiter-Glo viability, 72 h; series mostly up to 46 µM
# Outline: as §2
# NIH3T3 [2] = test: as above; details: MCC and control cell lines, CellTiter-Glo viability, 72 h; at 44.8 µM (top of the series)
# Outline: as §2
# UISO = test: as above; details: MCC and control cell lines, CellTiter-Glo viability, 72 h; series mostly up to 46 µM
# Outline: as §2
# C33A = test: Primary qHTS to identify gynecologic anti-cancer compounds using libraries of approved drugs and bioactive compounds (AID 1345084); details: Gynecologic cancer cell panel viability, ATPlite luminescence, 48 h; series mostly up to 57.5 µM; note: nearly all actives have a fitted effect of over 55% in size; note: potency is the fitted concentration of half-maximal effect
# Outline: (§3)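 Cells, 1,000 per well, were allowed to settle for 16 h at 37 C before compound addition. Five concentrations were tested for 48 h, and viability was read by ATPlite luminescence after 15 min at room temperature.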
# CASKI = test: as above; details: Gynecologic cancer cell panel viability, ATPlite luminescence, 48 h; series mostly up to 57.5 µM
# Outline: as §3
# Es-2 = test: as above; details: Gynecologic cancer cell panel viability, ATPlite luminescence, 48 h; series mostly up to 57.5 µM
# Outline: as §3
# HeLa = test: as above; details: Gynecologic cancer cell panel viability, ATPlite luminescence, 48 h; series mostly up to 57.5 µM
# Outline: as §3
# Hek293T [3] = test: as above; details: Gynecologic cancer cell panel viability, ATPlite luminescence, 48 h, control line for the selectivity index; series mostly up to 57.5 µM
# Outline: as §3
# JEG-3 = test: as above; details: Gynecologic cancer cell panel viability, ATPlite luminescence, 48 h; series mostly up to 57.5 µM
# Outline: as §3
# OV90 = test: as above; details: Gynecologic cancer cell panel viability, ATPlite luminescence, 48 h; series mostly up to 57.5 µM
# Outline: as §3
# PA-1 = test: as above; details: Gynecologic cancer cell panel viability, ATPlite luminescence, 48 h; series mostly up to 57.5 µM
# Outline: as §3
# MKL-1 = test: qHTS assay to identify novel small-molecules to repurpose for Merkel cell carcinoma treatment (AID 1296009); details: MCC and control cell lines, CellTiter-Glo viability, 72 h; series mostly up to 46 µM; note: nearly all actives have a fitted effect of over 60% in size; note: potency is the fitted concentration of half-maximal effect
# Outline: as §2
# WaGa = test: as above; details: MCC and control cell lines, CellTiter-Glo viability, 72 h; series mostly up to 46 µM
# Outline: as §2
# CAOV3 = test: Primary qHTS to identify gynecologic anti-cancer compounds using libraries of approved drugs and bioactive compounds (AID 1345084); details: Gynecologic cancer cell panel viability, ATPlite luminescence, 48 h; series mostly up to 57.5 µM; note: nearly all actives have a fitted effect of over 55% in size; note: potency is the fitted concentration of half-maximal effect
# Outline: as §3
# HEK293T [4] = test: qHTS assay to identify novel small-molecules to repurpose for Merkel cell carcinoma treatment (AID 1296009); details: MCC and control cell lines, CellTiter-Glo viability, 72 h; at 44.8 µM (top of the series) unless noted; note: nearly all actives have a fitted effect of over 60% in size; note: potency is the fitted concentration of half-maximal effect
# Outline: as §2
smiles,measurement,setting,value
Cc1c[nH]c2ccccc12,max response,KB-3-1,8.35%
same,outcome,NIH3T3 [1],inactive
same,outcome,HACAT,inactive
same,Potency,MCC-13,inactive
same,Potency,MCC-26,inactive
same,Potency,MKL-2,inactive
same,outcome,NIH3T3 [2],inactive
same,Potency,UISO,inactive
same,Potency,C33A,inactive
same,Potency,CASKI,inactive
same,Potency,Es-2,inactive
same,Potency,HeLa,inactive
same,Potency,Hek293T [3],inactive
same,Potency,JEG-3,inactive
same,Potency,OV90,inactive
same,Potency,PA-1,inactive
N/C(=N\N=C\c1ccc(Cl)cc1)N/N=C/c1ccc(Cl)cc1,max response,KB-3-1,13.1%
same,max response,NIH3T3 [1],-19%
same,outcome,HACAT,inactive
same,Potency,MCC-13,inactive
same,Potency,MCC-26,inactive
same,Potency,MKL-1,inactive
same,Potency,UISO,inactive
same,Potency,WaGa,inactive
same,Potency,C33A,inactive
same,Potency,CAOV3,inactive
same,Potency,CASKI,inactive
same,Potency,Es-2,inactive
same,Potency,HeLa,inactive
same,Potency,Hek293T [3],inactive
same,Potency,JEG-3,inactive
same,Potency,OV90,inactive
same,Potency,PA-1,inactive
CCC1NC(=O)c2cc(S(N)(=O)=O)c(Cl)cc2N1 (stereo not given),max response,KB-3-1,-10.4%
same,max response,NIH3T3 [1],3.38%
same,Potency,MCC-13,inactive
same,Potency,MCC-26,inactive
same,Potency,MKL-1,inactive
same,Potency,MKL-2,inactive
same,Potency,UISO,inactive
same,Potency,WaGa,inactive
same,Potency,C33A,inactive
same,Potency,CAOV3,inactive
same,Potency,CASKI,inactive
same,Potency,Es-2,inactive
same,Potency,HeLa,inactive
same,Potency,Hek293T [3],inactive
same,Potency,JEG-3,inactive
same,Potency,OV90,inactive
same,Potency,PA-1,inactive
CCOc1cc(OCC)c(C(=O)CCC(=O)O)cc1OCC,max response,KB-3-1,-0.0013%
same,outcome,NIH3T3 [1],inactive
same,outcome,HACAT,inactive
same,Potency,MCC-13,inactive
same,Potency,MKL-1,inactive
same,Potency,MKL-2,inactive
same,outcome,NIH3T3 [2],inactive
same,Potency,UISO,inactive
same,Potency,WaGa,inactive
same,Potency,C33A,inactive
same,Potency,CAOV3,inactive
same,Potency,CASKI,inactive
same,Potency,Es-2,inactive
same,Potency,HeLa,inactive
same,Potency,Hek293T [3],inactive
same,Potency,JEG-3,inactive
same,Potency,OV90,inactive
same,Potency,PA-1,inactive
C#C[C@]1(O)CC[C@H]2[C@@H]3[C@H](C)CC4=C(CCC(=O)C4)[C@H]3CC[C@@]21C,max response,KB-3-1,-4.12%
same,max response,NIH3T3 [1],-7.98%
same,outcome,HACAT,inactive
same,Potency,MCC-13,inactive
same,Potency,MCC-26,inactive
same,Potency,MKL-1,inactive
same,Potency,UISO,inactive
same,Potency,WaGa,18.8 µM (active)
same,Potency,C33A,inactive
same,Potency,CAOV3,inactive
same,Potency,CASKI,inactive
same,Potency,Es-2,inactive
same,Potency,HeLa,inactive
same,Potency,Hek293T [3],inactive
same,Potency,JEG-3,inactive
same,Potency,OV90,inactive
same,Potency,PA-1,inactive
OCCOCCN1CCN(C2=Nc3ccccc3Sc3ccccc32)CC1,max response,KB-3-1,-2.1%
same,max response,NIH3T3 [1],-7.78%
same,outcome,HACAT,inactive
same,Potency,MCC-13,inactive
same,Potency,MKL-1,inactive
same,Potency,MKL-2,inactive
same,Potency,UISO,inactive
same,Potency,WaGa,inactive
same,Potency,C33A,inactive
same,Potency,CASKI,inactive
same,Potency,Es-2,inactive
same,Potency,HeLa,inactive
same,Potency,Hek293T [3],inactive
same,Potency,JEG-3,inactive
same,Potency,OV90,inactive
same,Potency,PA-1,inactive
COc1ccc(CCN(C)CCCN2CCc3cc(OC)c(OC)cc3CC2=O)cc1OC,max response,KB-3-1,-10.8%
same,max response,NIH3T3 [1],3.6%
same,outcome,HEK293T [4],inactive
same,Potency,MCC-13,inactive
same,Potency,MKL-1,inactive
same,Potency,MKL-2,inactive
same,Potency,UISO,inactive
same,Potency,C33A,inactive
same,Potency,CAOV3,inactive
same,Potency,CASKI,inactive
same,Potency,Es-2,inactive
same,Potency,HeLa,inactive
same,Potency,Hek293T [3],inactive
same,Potency,JEG-3,inactive
same,Potency,OV90,inactive
same,Potency,PA-1,inactive
O=C1C(CCS(=O)c2ccccc2)C(=O)N(c2ccccc2)N1c1ccccc1 (stereo not given),max response,KB-3-1,4.22%
same,max response,NIH3T3 [1],-2.37%
same,outcome,HACAT,inactive
same,Potency,MCC-13,inactive
same,Potency,UISO,inactive
same,Potency,WaGa,inactive
same,Potency,C33A,inactive
same,Potency,CAOV3,inactive
same,Potency,CASKI,inactive
same,Potency,Es-2,inactive
same,Potency,HeLa,inactive
same,Potency,Hek293T [3],inactive
same,Potency,JEG-3,inactive
same,Potency,OV90,inactive
same,Potency,PA-1,inactive
O=C(O)CCc1nc2ccccc2[nH]1,max response,KB-3-1,-8.67%
same,max response,NIH3T3 [1],-8.19%
same,Potency,MCC-13,inactive
same,Potency,MCC-26,inactive
same,Potency,MKL-1,inactive
same,Potency,MKL-2,inactive
same,Potency,UISO,inactive
same,Potency,WaGa,inactive
same,Potency,C33A,inactive
same,Potency,CAOV3,inactive
same,Potency,CASKI,inactive
same,Potency,Es-2,inactive
same,Potency,HeLa,inactive
same,Potency,Hek293T [3],inactive
same,Potency,JEG-3,inactive
same,Potency,OV90,inactive
CCCCCCCCCCC[C@@H](C[C@@H]1OC(=O)[C@H]1CCCCCC)OC(=O)[C@H](CC(C)C)NC=O,max response,KB-3-1,-9.82%
same,max response,NIH3T3 [1],1.98%
same,outcome,HACAT,inactive
same,Potency,MCC-13,inactive
same,Potency,MKL-1,inactive
same,Potency,MKL-2,inactive
same,Potency,UISO,inactive
same,Potency,WaGa,inactive
same,Potency,C33A,inactive
same,Potency,CAOV3,inactive
same,Potency,CASKI,inactive
same,Potency,Es-2,inactive
same,Potency,HeLa,inactive
same,Potency,Hek293T [3],inactive
same,Potency,JEG-3,inactive
same,Potency,OV90,inactive
same,Potency,PA-1,inactive
COc1ccc(C(=O)c2ccccc2O)c(O)c1,max response,KB-3-1,-2.05%
same,max response,NIH3T3 [1],1.03%
same,Potency,MCC-13,inactive
same,Potency,MCC-26,inactive
same,Potency,MKL-1,inactive
same,Potency,MKL-2,inactive
same,Potency,UISO,inactive
same,Potency,WaGa,inactive
same,Potency,C33A,inactive
same,Potency,CAOV3,inactive
same,Potency,CASKI,inactive
same,Potency,Es-2,inactive
same,Potency,HeLa,inactive
same,Potency,Hek293T [3],inactive
same,Potency,JEG-3,inactive
same,Potency,OV90,inactive
same,Potency,PA-1,inactive
CCN(CC)CCOc1ccccc1C(=O)CCc1ccccc1,max response,KB-3-1,-2.43%
same,max response,NIH3T3 [1],-3.4%
same,outcome,HACAT,inactive
same,Potency,MCC-13,inactive
same,Potency,MKL-1,inactive
same,Potency,MKL-2,inactive
same,Potency,UISO,inactive
same,Potency,C33A,inactive
same,Potency,CASKI,inactive
same,Potency,Es-2,inactive
same,Potency,HeLa,inactive
same,Potency,Hek293T [3],inactive
same,Potency,JEG-3,inactive
same,Potency,PA-1,inactive
C[C@H]1[C@H]2CC[C@H]3[C@@H]4CC=C5C[C@@H](N(C)C)CC[C@]5(C)[C@H]4CC[C@]23CN1C,max response,KB-3-1,3.38%
same,max response,NIH3T3 [1],0.439%
same,outcome,HACAT,inactive
same,Potency,MCC-13,inactive
same,Potency,MKL-2,inactive
same,Potency,UISO,inactive
same,Potency,WaGa,inactive
same,Potency,C33A,inactive
same,Potency,CAOV3,inactive
same,Potency,CASKI,inactive
same,Potency,Es-2,inactive
same,Potency,HeLa,inactive
same,Potency,Hek293T [3],inactive
same,Potency,JEG-3,inactive
same,Potency,OV90,15.8 µM (active)
same,Potency,PA-1,inactive
CCC(Cc1c(I)cc(I)c(N)c1I)C(=O)O (stereo not given),max response,KB-3-1,-8.27%
same,max response,NIH3T3 [1],2.99%
same,outcome,HEK293T [4],inactive
same,Potency,MCC-13,inactive
same,Potency,MCC-26,inactive
same,Potency,MKL-1,inactive
same,Potency,MKL-2,inactive
same,Potency,UISO,inactive
same,Potency,WaGa,inactive
same,Potency,C33A,inactive
same,Potency,CAOV3,inactive
same,Potency,CASKI,inactive
same,Potency,Es-2,inactive
same,Potency,HeLa,inactive
same,Potency,Hek293T [3],inactive
same,Potency,JEG-3,inactive
same,Potency,OV90,inactive
same,Potency,PA-1,inactive

# Source: PubChem BioAssay (NCATS)
